Experimental data reported in PubChem BioAssay (NCATS).
Several values for one entry are separate records, joined by “and”; a condition that tells them apart may be missing. Equal entries are not always repeated. Records with an inconclusive call do not appear. The source holds several records for some structures; these can differ, active in one and inactive in another. Activity calls are given as the source filed them. Calls come from the whole dose curve; as a rule, active = well fitted inhibition curve with a large enough effect; inconclusive = small, poorly fitted or top-dose-only effect; inactive = flat fitted curve, though single readings scatter.

Key:
P93_24 = test: qHTS profiling for inhibitors of Plasmodium falciparum proliferation (AID 504749); note: potency is the fitted concentration of half-maximal effect; details: P. falciparum in erythrocytes, SYBR Green DNA, 72 h; series mostly up to 28.7 µM
Method in brief: (§1)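 SYBR Green fluorescence of parasite DNA, read after lysis and overnight dark incubation, measured growth over 72 h in erythrocyte culture at 0.3% parasitemia and 2.5% hematocrit. Data normalised to DMSO and 0.29 uM artemisinin, with plate-drift correction.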

P94_40 = test: as above; details: P. falciparum in erythrocytes, SYBR Green DNA, 72 h; series mostly up to 28.7 µM
Method in brief: as §1

PAD = test: as above; details: P. falciparum in erythrocytes, SYBR Green DNA, 72 h; series mostly up to 28.7 µM
Method in brief: as §1

PC15 = test: as above; details: P. falciparum in erythrocytes, SYBR Green DNA, 72 h; series mostly up to 28.7 µM
Method in brief: as §1

PC49 = test: as above; details: P. falciparum in erythrocytes, SYBR Green DNA, 72 h; series mostly up to 28.7 µM
Method in brief: as §1

SC27B = test: as above; details: P. falciparum in erythrocytes, SYBR Green DNA, 72 h; series mostly up to 28.7 µM
Method in brief: as §1

TAB109 = test: as above; details: P. falciparum in erythrocytes, SYBR Green DNA, 72 h; series mostly up to 28.7 µM
Method in brief: as §1

TAB113 = test: as above; details: P. falciparum in erythrocytes, SYBR Green DNA, 72 h; series mostly up to 28.7 µM
Method in brief: as §1

TAB165 = test: as above; details: P. falciparum in erythrocytes, SYBR Green DNA, 72 h; series mostly up to 28.7 µM
Method in brief: as §1

W2 = test: as above; details: P. falciparum in erythrocytes, SYBR Green DNA, 72 h; series mostly up to 28.7 µM
Method in brief: as §1

CRL-7250 = normal cell line; test: Cytotoxic Profiling of Annotated Libraries Using Quantitative High-Throughput Screening (AID 1296008); details: Five cell lines viability, CellTiter-Glo ATP luminescence, 48-72 h; max response: active compounds read low; note: potency is the fitted concentration of half-maximal effect; for max response: % is set by controls: 0 for no effect and ±100 for the full control effect
Method in brief: (§2)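 Cytotoxicity was measured as CellTiter-Glo ATP luminescence, read after 10 min at room temperature. Compound treatment of the cells lasted 48 or 72 hr at 37 degrees Celsius in a qHTS format.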

HaCat [1] = test: as above; details: Five cell lines viability, CellTiter-Glo ATP luminescence, 48-72 h; max response: active compounds read low
Method in brief: as §2

KB-3-1 = test: as above; details: Five cell lines viability, CellTiter-Glo ATP luminescence, 48-72 h; max response: active compounds read low
Method in brief: as §2

NIH3T3 = test: as above; details: Five cell lines viability, CellTiter-Glo ATP luminescence, 48-72 h; max response: active compounds read low
Method in brief: as §2

MCC-13 = test: qHTS assay to identify novel small-molecules to repurpose for Merkel cell carcinoma treatment (AID 1296009); details: MCC and control cell lines, CellTiter-Glo viability, 72 h; series mostly up to 46 µM
Method in brief: (§3)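 Cell viability, measured as CellTiter-Glo luminescence, was normalized between DMSO and no-cell wells. The cells had been exposed to 8- or 11-point compound dilutions for 72 hr at 37 degree celsius.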

MCC-26 = test: as above; details: MCC and control cell lines, CellTiter-Glo viability, 72 h; series mostly up to 46 µM
Method in brief: as §3

PC26 = test: qHTS profiling for inhibitors of Plasmodium falciparum proliferation (AID 504749); note: potency is the fitted concentration of half-maximal effect; details: P. falciparum in erythrocytes, SYBR Green DNA, 72 h; series mostly up to 28.7 µM
Method in brief: as §1

HACAT [2] = test: qHTS assay to identify novel small-molecules to repurpose for Merkel cell carcinoma treatment (AID 1296009); details: MCC and control cell lines, CellTiter-Glo viability, 72 h; series mostly up to 44.8 µM
Method in brief: as §3

HEK293 = test: Cytotoxic Profiling of Annotated Libraries Using Quantitative High-Throughput Screening (AID 1296008); details: Five cell lines viability, CellTiter-Glo ATP luminescence, 48-72 h; max response: active compounds read low; note: potency is the fitted concentration of half-maximal effect; for max response: % is set by controls: 0 for no effect and ±100 for the full control effect
Method in brief: as §2

HEK293T = test: qHTS assay to identify novel small-molecules to repurpose for Merkel cell carcinoma treatment (AID 1296009); details: MCC and control cell lines, CellTiter-Glo viability, 72 h; at 44.8 µM (top of the series) unless noted
Method in brief: as §3
Note: nearly all actives have a fitted effect of over 60% in size.

CC(C)NCC(O)c1ccc(O)c(O)c1 (configuration not stated)
inactive: Potency (P93_24) | Potency (P94_40) | Potency (PAD) | Potency (PC15) | Potency (PC49) | Potency (SC27B) | Potency (TAB109) | Potency (TAB113) | Potency (TAB165) | Potency (W2) | max response (CRL-7250) 0.851% | max response (HaCat [1]) 3.14% and -18% | max response (KB-3-1) 0.229% | max response (NIH3T3) -0.342% and -6.04% | Potency (MCC-13) | Potency (MCC-26)

CC(C)C(=O)Nc1ccc([N+](=O)[O-])c(C(F)(F)F)c1
inactive: Potency (P93_24) | Potency (P94_40) | Potency (PAD) | Potency (PC15) | Potency (PC26) | Potency (PC49) | Potency (SC27B) | Potency (TAB109) | Potency (TAB113) | Potency (TAB165) | Potency (W2) | max response (CRL-7250) -19.8% | outcome (HaCat [1]) | max response (KB-3-1) -17.3% and -13.1% | max response (NIH3T3) -15.1% | outcome (NIH3T3) | outcome (HACAT [2]) | Potency (MCC-13) | Potency (MCC-26)

Cn1c(=O)c2[nH]cnc2n(C)c1=O
inactive: Potency (P93_24) | Potency (P94_40) | Potency (PC15) | Potency (PC26) | Potency (PC49) | Potency (SC27B) | Potency (TAB109) | Potency (TAB113) | Potency (TAB165) | Potency (W2)

COc1cc2nc(N3CCN(C(=O)C4COc5ccccc5O4)CC3)nc(N)c2cc1OC (configuration not stated)
inactive: max response (HaCat [1]) -6.13% | outcome (HaCat [1]) | max response (KB-3-1) 19.6% and -6.62% | max response (NIH3T3) -16.5% | outcome (NIH3T3) | outcome (HACAT [2]) | Potency (MCC-13) | Potency (MCC-26)

CC(COc1ccccc1)N(CCCl)Cc1ccccc1 (configuration not stated)
active: Potency (W2) 6010 nM
inactive: Potency (PAD) | Potency (PC15) | Potency (PC49)

Cc1cn([C@H]2C=C[C@@H](CO)O2)c(=O)[nH]c1=O
inactive: Potency (P93_24) | Potency (P94_40) | Potency (PAD) | Potency (PC15) | Potency (PC26) | Potency (PC49) | Potency (SC27B) | Potency (TAB109) | Potency (TAB113) | Potency (TAB165) | Potency (W2) | max response (CRL-7250) -12.9% and -2.54% | max response (HEK293) -0.556% and 1.63% | max response (HaCat [1]) 4.4% and -10.3% | max response (NIH3T3) 1.04% and -9.57% | Potency (MCC-13) | Potency (MCC-26)

COc1ccccc1OCC(O)CN1CCN(CC(=O)Nc2c(C)cccc2C)CC1 (configuration not stated)
inactive: Potency (P93_24) | Potency (P94_40) | Potency (PAD) | Potency (PC15) | Potency (PC26) | Potency (PC49) | Potency (SC27B) | Potency (TAB109) | Potency (TAB113) | Potency (TAB165) | Potency (W2) | max response (HEK293) 1.75% | outcome (HEK293) | max response (HaCat [1]) -0.555% | outcome (HaCat [1]) | max response (KB-3-1) 4.47% and -3.97% | max response (NIH3T3) -5.09% | outcome (NIH3T3) | outcome (HACAT [2]) | outcome (HEK293T) | Potency (MCC-13) | Potency (MCC-26)

O=C(Nc1ccc([N+](=O)[O-])cc1Cl)c1cc(Cl)ccc1O
active: Potency (PAD) 631 nM | Potency (SC27B) 631 nM | Potency (TAB113) 708 nM | Potency (TAB165) 355 nM | Potency (W2) 953 nM
inactive: Potency (PC26) | Potency (PC49) | Potency (MCC-26)

CC12CC3CC(C)(C1)CC(N)(C3)C2
inactive: Potency (P94_40) | Potency (PAD) | Potency (PC15) | Potency (PC26) | Potency (SC27B) | Potency (TAB109) | Potency (TAB113) | Potency (TAB165) | outcome (CRL-7250) | max response (HEK293) -1.65% and -16.7% | max response (HaCat [1]) 0.352% and -2.07% | max response (NIH3T3) 1.33% and -0.312% | Potency (MCC-13) | Potency (MCC-26)
active: Potency (P93_24) 10000 nM

Cc1cn([C@H]2C[C@H](N=[N+]=[N-])[C@@H](CO)O2)c(=O)[nH]c1=O
inactive: Potency (P93_24) | Potency (P94_40) | Potency (PAD) | Potency (PC15) | Potency (PC26) | Potency (PC49) | Potency (SC27B) | Potency (TAB109) | Potency (TAB113) | Potency (TAB165) | Potency (W2)

Clc1ccccc1C(c1ccccc1)(c1ccccc1)n1ccnc1
inactive: max response (CRL-7250) -11.6% and -17.2% | max response (HaCat [1]) -12.4% and -20.3% | Potency (MCC-13) | Potency (MCC-26)
active: Potency (P93_24) 126 nM | Potency (P94_40) 631 nM | Potency (PAD) 355 nM | Potency (PC15) 1000 nM | Potency (PC26) 572 nM | Potency (PC49) 1000 nM | Potency (SC27B) 398 nM | Potency (TAB109) 794 nM | Potency (TAB113) 631 nM | Potency (TAB165) 100 nM | Potency (W2) 405 nM | Potency (HEK293) 20900 nM

O=C(c1ccc(OCCN2CCCCC2)cc1)c1c(-c2ccc(O)cc2)sc2cc(O)ccc12
inactive: outcome (CRL-7250) | outcome (HaCat [1]) | max response (KB-3-1) -14.1% and -7.5% | max response (NIH3T3) -12.5% | outcome (HACAT [2]) | Potency (MCC-13) | Potency (MCC-26)
active: Potency (P93_24) 8910 nM | Potency (P94_40) 7940 nM | Potency (SC27B) 8910 nM | Potency (TAB109) 7940 nM | Potency (TAB113) 5010 nM | Potency (TAB165) 2820 nM | Potency (W2) 3010 nM | Potency (HaCat [1]) 16800 nM | Potency (NIH3T3) 18800 nM
